Results filed as inconclusive are left out. Entries that show only a call come without a potency. Activity calls are given as the source filed them. Calls come from the whole dose curve; as a rule, active = well fitted curve in the direction sought with a large enough effect; inconclusive = small, poorly fitted or top-dose-only effect, or another doubt; inactive = no such curve, though single readings can be large; an effect the other way counts as inactive or inconclusive.
Assays:
[1] = Quantitative High-Throughput drug screen in 47 multiple myeloma cell lines against the NCATS MIPE library collection: KMM1_JCRB cell viability assay (AID 1918960); note: nearly all actives have a fitted effect of over 30% in size; note: potency is the fitted concentration of half-maximal effect
Outline: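 500 cells/well; MIPE 4.0 library pinned in; 48 h, 37 °C, 5% CO2; CellTiter-Glo ATP luminescence. Controls: DMSO = 100% viability, medium only = 0%.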

[2] = Quantitative High-Throughput drug screen in 47 multiple myeloma cell lines against the NCATS MIPE library collection: JIM3_ECACC cell viability assay (AID 1918963; note: nearly all actives have a fitted effect of over 35% in size; note: potency is the fitted concentration of half-maximal effect)
Outline: (§1)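 Myeloma cells (500 per well) were exposed to MIPE 4.0 compounds by pin transfer and incubated 48 hours at 37C, 5% CO2. Viability was read as ATP by CellTiter-Glo luminescence, normalised to DMSO (100%) and media-only (0%) wells.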

[3] = Quantitative High-Throughput drug screen in 47 multiple myeloma cell lines against the NCATS MIPE library collection: JIM1_ECACC cell viability assay (AID 1918964)
Outline: (§2)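 qHTS of the MIPE 4.0 collection: 500 myeloma cells/well, 48 h drug exposure at 37C in 5% CO2, then CellTiter-Glo for 5 min at room temperature before luminescence reading.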

[4] = Quantitative High-Throughput drug screen in 47 multiple myeloma cell lines against the NCATS MIPE library collection: INA6_PLB cell viability assay (AID 1918965; note: nearly all actives have a fitted effect of over 55% in size; note: potency is the fitted concentration of half-maximal effect)
Outline: (§3)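 CellTiter-Glo ATP luminescence gave viability after 48 h compound treatment at 37C of 500 multiple myeloma cells per well. Normalisation used DMSO-only wells as 100% and media-only wells as 0% viability; primary qHTS of approved and investigational drugs.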

[5] = Quantitative High-Throughput drug screen in 47 multiple myeloma cell lines against the NCATS MIPE library collection: H1112_PLB cell viability assay (AID 1918967; note: nearly all actives have a fitted effect of over 30% in size; note: potency is the fitted concentration of half-maximal effect)
Outline: as §2

[6] = Quantitative High-Throughput drug screen in 47 multiple myeloma cell lines against the NCATS MIPE library collection: Karpas25_ECACC cell viability assay (AID 1918968; note: nearly all actives have a fitted effect of over 35% in size; note: potency is the fitted concentration of half-maximal effect)
Outline: as §2

[7] = Quantitative High-Throughput drug screen in 47 multiple myeloma cell lines against the NCATS MIPE library collection: KMS27_JCRB cell viability assay (AID 1918970); note: nearly all actives have a fitted effect of over 30% in size; note: potency is the fitted concentration of half-maximal effect
Outline: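 Myeloma cells (500 per well) were exposed to MIPE 4.0 compounds for 48 h at 37 °C, 5% CO2; viability was read as ATP luminescence with CellTiter-Glo, normalized to DMSO-only (100%) and media-only (0%) wells.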

[8] = Quantitative High-Throughput drug screen in 47 multiple myeloma cell lines against the NCATS MIPE library collection: Karpas417_ECACC cell viability assay (AID 1918961); note: potency is the fitted concentration of half-maximal effect
Outline: as §3

[9] = Quantitative High-Throughput drug screen in 47 multiple myeloma cell lines against the NCATS MIPE library collection: JJN3_DSMZ cell viability assay (AID 1918966; note: nearly all actives have a fitted effect of over 50% in size; note: potency is the fitted concentration of half-maximal effect)
Outline: as §2

[10] = Quantitative High-Throughput drug screen in 47 multiple myeloma cell lines against the NCATS MIPE library collection: KHM11_PLB cell viability assay (AID 1918962); note: nearly all actives have a fitted effect of over 35% in size; note: potency is the fitted concentration of half-maximal effect
Outline: as §1

Compound	Potency [1]	Potency [2]	outcome [3]	Potency [4]	Potency [5]	Potency [6]	Potency [7]	Potency [8]	Potency [9]	Potency [10]
COc1cc(OC)c(OC)cc1C=O	inactive	inactive	inactive	inactive	inactive	inactive	0.0047 µM (active)			
C[C@]12CC[C@H]3[C@@H](CC[C@@]45O[C@H]4C(O)=C(C#N)C[C@]35C)[C@H]1CC[C@H]2O	inactive	inactive	inactive			inactive		inactive	18.7 µM (active)	
C[C@]12CC[C@@H]3c4ccc(OC(=O)N(CCCl)CCCl)cc4CC[C@H]3[C@@H]1CC[C@@H]2OP(=O)(O)O	inactive	inactive	inactive		inactive	inactive	inactive		inactive	
CC(NC(C)(C)C)C(=O)c1cccc(Cl)c1 (centres undefined)		inactive		inactive		3.72 µM (active)	inactive		inactive	
CC(C)c1cccc(C(C)C)c1O	inactive	inactive	inactive	inactive	inactive	inactive				
CCC1(c2ccc(N)cc2)CCC(=O)NC1=O (centres undefined)	inactive	inactive		inactive	inactive	inactive	inactive			
CC(C)C[C@H](CN)CC(=O)O	inactive	inactive	inactive	inactive	inactive	inactive	inactive	inactive		inactive
C[C@](O)(CS(=O)(=O)c1ccc(F)cc1)C(=O)Nc1ccc(C#N)c(C(F)(F)F)c1	8.33 µM (active)	2.35 µM (active)		1.18 µM (active)	0.662 µM (active)	0.418 µM (active)	inactive	0.935 µM (active)	4.69 µM (active)	0.833 µM (active)
O=P1(N(CCCl)CCCl)NCCCO1 (centres undefined)					inactive		20.9 µM (active)	inactive		inactive
O=C(O)CCCc1ccc(N(CCCl)CCCl)cc1	inactive	inactive		18.7 µM (active)	inactive					
CN1C(=O)COc2c(C(=O)NC3CN4CCC3CC4)cc(Cl)cc21 (centres undefined)	inactive	inactive			inactive	inactive				inactive
CN1C(=O)CCS(=O)(=O)C1c1ccc(Cl)cc1 (centres undefined)	inactive	inactive	inactive	inactive	16.6 µM (active)		inactive		inactive	
C[C@]12CCC(=O)C=C1CC[C@@H]1[C@H]3CC[C@](C)(O)[C@@]3(C)CC[C@@H]12	10.8 µM (active)	inactive	inactive		inactive					
